{"source": "PubChem BioAssay (NCI)", "note": "“And” between values parts separate entries of the source, which are not always exact repeats. Equal entries are not always repeated. This is part of a sample that, as a whole, favours compounds with a hit. Of some 83,000 tested, about 20% had one in any assay.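 Percent growth is the endpoint: 0 to 100 indicates growth inhibition (40 means 60% inhibition), 0 means no net growth, and negative values indicate cell death.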 A number with no mark means an inactive call. The source made the active and inactive calls. How the source made its calls: active means growth percent below 10; inactive means the rest.", "data": [{"test_system": "MDA-MB-468 breast", "experiment": "NCI-60 one-dose screen, 48 h (100 = growth as untreated, 0 = no growth, -100 = all killed)", "details": "10 µM unless noted", "values": [{"compound": "CN1CCN(Cc2ccc(NC(=O)c3cncc(C#Cc4cnc(N)c5ncccc45)c3)cc2Cl)CC1", "growth": "85.4%"}, {"compound": "CCCCCCNC(=O)Oc1ccc(/C(=C(/C)Cc2ccc(OC)cc2)c2ccc(OCCN(C)C)cc2)cc1", "growth": "62.9%"}, {"compound": "ClC1(Cl)C2CCCCCCC21", "note": "(configuration not stated)", "growth": "118%"}, {"compound": "COc1cc(C(=O)c2c(-c3ccccc3)oc3ccccc23)cc(OC)c1O", "growth": "0.857% (active)"}, {"compound": "O=c1[nH]c(-c2ccc(Cl)cc2)cn1-c1ccc(-n2cc(-c3ccc(Cl)cc3)[nH]c2=O)cc1", "growth": "103%"}, {"compound": "C[C@@H]1CCCCCCCCC[C@H](O)C(=O)C[C@@H](SC[C@@H](O)C(=O)O)C(=O)O1", "growth": "104%"}, {"compound": "NC1=C(c2nn[nH]n2)C(c2ccccc2Cl)c2ccc3ccccc3c2O1", "note": "(configuration not stated)", "growth": "55.3%"}, {"compound": "C=CCn1c(SCC(=O)Nc2ccc(C(=O)/C=C/c3ccc(Cl)cc3)cc2)nnc1-c1cc(-c2ccc(S(N)(=O)=O)cc2)nc2ccccc12", "growth": "90.2%"}, {"compound": "COc1ccc(CCN2CCCn3c2nc2ccccc2c3=O)cc1", "growth": "-14% (active)"}, {"compound": "CN1CCN(c2ccc(Nc3nc(NCCCNS(=O)(=O)c4ccc(F)cc4)c4sccc4n3)cc2)CC1", "growth": "25.9%"}, {"compound": "CN1c2ccccc2[C@]2(Cc3ccccc3)Cc3ccccc3N[C@H]12", "growth": "115%"}, {"compound": "NC(=S)N/N=C1\\CCCC(C(F)(F)F)C1", "note": "(configuration not stated)", "growth": "31.3%"}, {"compound": "CC(NC(N)=S)c1ccccc1", "note": "(configuration not stated)", "growth": "-11.5% (active)"}, {"compound": "Cc1ccc(-c2nc(N3CCN(CC(=O)Nc4ccc(Cl)c(C(F)(F)F)c4)CC3)c3ccccc3n2)cc1", "growth": "93.9%"}, {"compound": "CCN1CCOC1C(C)C", "note": "(configuration not stated)", "growth": "109%"}, {"compound": "COc1ccc2c(c1)/C(=C1\\S/C(=N/c3nnc(C)s3)NC1=O)C(=O)N2Cc1ccc(Cl)cc1", "growth": "50.9%"}, {"compound": "CSc1ccc2c3c(n(CCCn4ccnc4)c(=O)c2c1)-c1ccccc1C3=O", "growth": "18.2%"}, {"compound": "Cl.[Pt].[c-]1ccccc1-c1ccccn1.c1ccc(P(c2ccccc2)C([PH+](c2ccccc2)c2ccccc2)[PH+](c2ccccc2)c2ccccc2)cc1", "growth": "-6.8% (active)"}, {"compound": "Cc1[nH]c(C(=O)Nc2ccc(C(N)=O)cc2NC(C)C)c(Cl)c1Cl", "growth": "83.7%"}, {"compound": "CC(=O)N1N=C(c2ccc(F)cc2)CC1c1sc(N(C)Cc2ccccc2)nc1Cl", "note": "(configuration not stated)", "growth": "98.1%"}, {"compound": "ClCCOCCn1cnc2c(Cl)nc(Cl)nc21", "growth": "-35.7% (active)"}, {"compound": "CN1CCN(Cc2ccc(NC(=O)c3cncc(C#Cc4c(N)ncc5c(F)cccc45)c3)cc2C(F)(F)F)CC1", "growth": "-82% (active)"}, {"compound": "Cn1c(=O)c2[nH]c(CCCCCCCCc3nc4ccccc4[nH]3)nc2n(C)c1=O", "growth": "10.7% and 21.7%"}, {"compound": "COc1ccc2c(c1)C1=NN(C(=O)CO)[C@H](c3ccc(OC(F)(F)F)cc3)[C@@H]1CC2", "growth": "117%"}, {"compound": "O=C1CSC(c2ccccc2Cl)N1c1nnc(Cn2cnnc2)o1", "note": "(configuration not stated)", "growth": "27.2%"}, {"compound": "O=c1c2cccc(Cl)c2sc2c(NCCCNCCO)nc3ccccc3c12", "growth": "-19.5% (active)"}, {"compound": "N#C/C(=C\\c1cccc(C#N)c1)c1ccccc1", "growth": "106%"}, {"compound": "Nc1nc(CSc2n[nH]c(N)n2)nc(Nc2ccccc2)n1", "growth": "108%"}, {"compound": "CCOc1cccc(/C=N/NC(=O)Cc2ccc(Nc3ccnc(C(F)(F)F)c3)cc2)c1O", "growth": "1.86% (active)"}, {"compound": "O=C(Nc1ncc(Cc2ccccc2Cl)s1)c1ccc2c(c1)OCCO2", "growth": "18.5%"}, {"compound": "CC[C@]12CC(C(=O)OC)=C3Nc4ccccc4[C@@]34CCN(C14)[C@@H]1c3cc4c(cc3O[C@@H]1[C@H]2O)NC1=C(C(=O)OC)C[C@@]2(CC)C3N(CC[C@@]143)C[C@H]1O[C@H]12", "note": "(some centres not stated)", "growth": "-35.7% (active)"}, {"compound": "CC(C)NC[C@@H](C(=O)N1CCN(c2ncnc3c2[C@H](C)C[C@H]3O)CC1)c1ccc(Cl)cc1", "growth": "-18.7% (active)"}, {"compound": "CCOC(=O)c1cc2c(n1Cc1cc(OC)c(OC)c(OC)c1)-c1nc(N)sc1CCC2", "growth": "35.8%"}, {"compound": "COc1ccc2[nH]c(=O)c(CNc3ccc(Nc4nccc(-c5ccc(Cl)cc5)n4)cc3)cc2c1", "growth": "88%"}, {"compound": "CCCCNC(=O)Oc1ccc(/C(=C(/CC)Cc2ccccc2)c2ccc(OCCN3CCCCCC3)cc2)cc1", "growth": "6.65% (active)"}, {"compound": "Cc1ccccc1CNc1c2ccccc2nc2ccccc12", "growth": "5.84% (active)"}, {"compound": "Cc1nc2cc(-n3c(-c4ccc(F)cc4)nc4ccccc4c3=O)ccc2n1Cc1ccccc1", "growth": "15.2%"}]}]}
